MITF TRPM1 HTS = activators of MITF-driven TRPM1 promoter reporter, primary screen, cell-based, SK-MEL-5, luciferase, single point; actives 0.75% (n = 300,000); SK-MEL-5 TRPM1-promoter luciferase, 24 h; % of positive control, neutral wells = 0; activation, % at 12.5 µM;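 active = mean activation of at least 80% with every replicate also reaching 80%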;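 also: 0% = neutral control wells and 100% = parthenolide positive control wells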
TRPM1 prom inh = inhibitors of MITF-dependent TRPM1 promoter reporter, primary screen, cell-based, SK-MEL-5, single point, luciferase; AID 488899, 2010; inhibition, % at 12.5 µM; SK-MEL-5 TRPM1 promoter luciferase, 24 h; actives 0.83% (n = 330,000);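 active = mean inhibition across replicates of 60% or more, whatever share of single replicates reaches that level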
Wnt act = Wnt/beta-catenin pathway activators, primary screen, cell-based, plate reader, single point; activation, % at 9.35 µM; actives 1.2% (n = 300,000); Wnt/beta-catenin reporter cell assay, activator; in the data active = activation above about 30%, passing the limit was not always enough;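 also: 0% = neutral control wells and 100% = positive control wells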
PfHsp90 set2 = growth inhibition of PfHsp90-expressing yeast, primary screen, antimalarial PfHsp90 inhibitor project, S. cerevisiae, BacTiter-Glo luminescence, single point, set 2; AID 504621, 2011; inhibition, % at 9.4 µM; actives 0.32% (n = 310,000); BacTiter-Glo ATP, 48 h; yeast lacking PDR1 and PDR3 efflux regulators;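 active = every replicate shows inhibition above about 80%, whatever the replicate mean, limit read from the data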;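 also: 0% = DMSO neutral controls and 100% = 20 µM radicicol positive controls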
NSD2 HMT inh = NSD2 histone methyltransferase inhibitors, primary screen, biochemical, AlphaScreen, single concentration, set 2. Histone-lysine N-methyltransferase NSD2 (Homo sapiens), O96028. NSD2 peptide methylation, 120 min. inhibition, % at 12.5 µM. actives 0.54% (n = 310,000). AID 743445, 2014; in the data active = inhibition above about 50%
Target sequence (O96028 whole entry, looked up): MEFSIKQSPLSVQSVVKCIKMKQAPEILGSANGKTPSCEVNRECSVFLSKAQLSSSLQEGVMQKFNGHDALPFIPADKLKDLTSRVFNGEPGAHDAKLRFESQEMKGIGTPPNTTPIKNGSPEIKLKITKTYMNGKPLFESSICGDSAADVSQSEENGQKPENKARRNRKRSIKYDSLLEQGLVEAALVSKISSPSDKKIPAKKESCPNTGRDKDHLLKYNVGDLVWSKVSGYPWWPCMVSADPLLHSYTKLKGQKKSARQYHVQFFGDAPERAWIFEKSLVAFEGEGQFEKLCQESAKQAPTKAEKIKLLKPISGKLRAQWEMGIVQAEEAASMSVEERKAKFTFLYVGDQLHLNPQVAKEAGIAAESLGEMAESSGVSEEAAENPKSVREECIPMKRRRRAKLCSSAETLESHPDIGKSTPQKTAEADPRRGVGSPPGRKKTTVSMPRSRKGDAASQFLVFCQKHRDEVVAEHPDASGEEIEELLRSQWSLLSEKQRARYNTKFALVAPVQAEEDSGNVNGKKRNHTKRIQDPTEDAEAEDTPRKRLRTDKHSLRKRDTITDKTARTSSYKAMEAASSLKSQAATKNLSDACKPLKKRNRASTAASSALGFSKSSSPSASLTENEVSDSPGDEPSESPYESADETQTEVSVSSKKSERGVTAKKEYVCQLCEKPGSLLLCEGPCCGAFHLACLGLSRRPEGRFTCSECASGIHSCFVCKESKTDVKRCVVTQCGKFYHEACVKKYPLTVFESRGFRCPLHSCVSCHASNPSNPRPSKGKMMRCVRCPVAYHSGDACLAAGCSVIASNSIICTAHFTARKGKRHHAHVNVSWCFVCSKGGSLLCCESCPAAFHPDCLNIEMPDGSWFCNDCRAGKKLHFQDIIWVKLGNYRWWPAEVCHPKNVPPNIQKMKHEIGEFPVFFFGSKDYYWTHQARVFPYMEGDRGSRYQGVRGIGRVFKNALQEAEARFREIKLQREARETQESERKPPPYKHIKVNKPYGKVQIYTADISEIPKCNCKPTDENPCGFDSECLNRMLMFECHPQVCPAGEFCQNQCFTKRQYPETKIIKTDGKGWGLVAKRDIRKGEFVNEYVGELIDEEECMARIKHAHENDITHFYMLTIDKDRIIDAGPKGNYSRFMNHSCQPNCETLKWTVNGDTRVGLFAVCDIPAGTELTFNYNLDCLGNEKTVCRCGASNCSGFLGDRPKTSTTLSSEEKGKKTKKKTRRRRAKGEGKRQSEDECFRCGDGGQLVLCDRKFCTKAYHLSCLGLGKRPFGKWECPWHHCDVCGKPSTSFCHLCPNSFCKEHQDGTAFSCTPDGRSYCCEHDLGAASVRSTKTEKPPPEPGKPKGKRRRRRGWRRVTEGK
Glyco luc inh = increase of ERlucT glycosylation luciferase signal, primary screen, N-linked glycosylation inhibitor project, D54 ERlucT cells, luminescence, set 2 | D54 ERlucT glycosylation luciferase reporter, 24 h; percent of 100 nM tunicamycin response | reporter increase, % at 12.5 µM | actives 0.23% (n = 360,000);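 active = mean luciferase reporter signal, scaled so untreated is 0 and the glycosylation-blocking control 100, at or above a set limit in every replicate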;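 also: luciferase carries N-glycosylation sites so blocking glycosylation raises the light; 0% = median of neutral control wells and 100% = median of 100 nM tunicamycin wells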
* = called active by the depositor; ? = inconclusive; . = no result given. Only some compounds are listed: those with a hit (about 2.9% of all), similar ones and a draw of the others.

SMILES | MITF TRPM1 HTS | TRPM1 prom inh | Wnt act | PfHsp90 set2 | NSD2 HMT inh | Glyco luc inh
Cc1cc(C)c(C(=O)CN2C(=O)NC3(CCCCC3)C2=O)cc1C | 35 | -33 | 14 | 4 | 0 | 2
C=CCNC(=O)c1cc2c(=O)n3ccccc3nc2s1 | 66 | -66 | 36* | 17 | -4 | -1
O=C(Nc1cc(-c2ccccc2)[nH]n1)c1ccccc1 | . | -6 | 43* | 7 | -2 | -11
O=C(N[C@H](C(=O)N1CCC[C@H]1C(=O)NC1CCCC1)c1ccccc1)C1CC1 | . | . | 0 | . | . | .
O=c1[nH]c2ccccc2nc1-c1cccs1 | . | -49 | 43* | . | 2 | 4
COc1cccc(C(=O)Nc2ccc(C(=O)NCC3COc4ccccc4O3)cc2)c1 (stereo unspecified) | . | . | . | . | -3 | .
CC(C)(C)n1cnc2cc(NC(=O)c3ccc(Cl)cc3)ccc21 | . | -63 | 43* | -16 | -3 | -9
Oc1c(C=Nc2ccccc2)sc2ccccc12 | 17 | -18 | -1 | 22 | 4 | -1
c1ccc(Nc2nc3ccccc3o2)cc1 | 34 | -35 | . | -14 | 15 | -7
CCCC1CC(CSc2ncn[nH]2)OC1=O (stereo unspecified) | 4 | -1 | 0 | -11 | -5 | -1
c1csc(-c2nc(CN3CCSCC3)cs2)c1 | -9 | 4 | 43* | 19 | 2 | -19
Cc1ccc2c(c1)COc1c3ccc(C(=O)N4CCOCC4)cc3nn1-2 | ? | -82 | 43* | 16 | . | -1
CC(=O)c1sc(NC(=O)c2ccc3c(c2)OCO3)nc1C | 114* | -107 | 39* | -4 | -1 | -1
O=C(c1ccccn1)c1ccc2ccccc2n1 | . | . | 44* | . | -1 | -2
CCOCCCN(C(=O)c1snc(C(N)=O)c1N)C(C(=O)NCCC(C)C)c1ccc(C)cc1 (stereo unspecified) | . | . | . | . | 0 | .
CCOC(=O)c1ccc(-c2nnc(-c3ccc(Cl)cc3Cl)o2)cc1 | 87* | -84 | . | . | -2 | -8
CCN1/C(=C/c2cccc[n+]2C)Sc2ccc(OC)cc21 | -24 | 25 | -4 | 3 | 17 | -1
Cc1cccc(C)c1NC(=O)Cn1nnc(-c2ccncc2)n1 | . | . | . | . | -1 | .
COc1ccc(OCC(=O)N/N=C(\C)c2cccs2)cc1 | 2 | -2 | -3 | 44 | -1 | -2
N#C/C(=C(/O)c1cccs1)c1nc2ccccc2[nH]1 | 8 | -7 | 10 | -2 | 0 | 18
COc1ccc(CCN(Cc2cccs2)S(=O)(=O)c2ccc(C)s2)cc1OC | . | . | . | . | -2 | .
CCc1ccccc1OCC(=O)NCC1COc2ccccc2O1 (stereo unspecified) | -6 | 7 | -2 | . | 0 | -1
C(=N\Nc1ccc2ccccc2n1)/c1ccc2c(c1)OCCO2 | -88 | 90* | -5 | -1 | 8 | -19
O=C(Nc1ccc(N=Nc2ccccc2)cc1)c1ccc(Cl)cc1Cl | 17 | -15 | . | -11 | -1 | 0
Cc1cc(C(C)(C)C)oc1C(=O)Nc1ccc(CC(=O)O)cc1 | -8 | 9 | . | 18 | 0 | 1
SMILES | MITF TRPM1 HTS | TRPM1 prom inh | Wnt act | PfHsp90 set2 | NSD2 HMT inh | Glyco luc inh
CC(C)C/C=C1\CCc2c([nH]c3ccccc23)C1=O | 62 | -62 | 39* | 6 | -1 | 1
COc1ccc(C)c2sc(N(CCN(C)C)C(=O)/C=C/c3cccs3)nc12 | -88 | 88* | -2 | -4 | 2 | 16
CC(CCc1ccccc1)NS(=O)(=O)c1ccccc1F (stereo unspecified) | -6 | -2 | -4 | 4 | 0 | -1
Cn1cccc1/C=C1\Cc2ccccc2C1=O | 59 | -56 | 63* | 25 | . | -3
Cc1ccc(C2OCC3(CO2)COC(c2ccc(C)cc2)OC3)cc1 (stereo unspecified) | 0 | 0 | -1 | 8 | -3 | 2
CCc1nc2ccc(C(=O)NCc3ccc4c(c3)OCO4)cn2c1N(CC)CCOC | . | . | 1 | . | 0 | 0
Cc1csc(NC(=S)NC(=O)c2ccccc2)n1 | 109* | -98 | 24 | 1 | -1 | -1
Cc1cc(CN2CCC(n3nccc3NC(=O)c3ccccc3C)CC2)n[nH]1 | 5 | -5 | -1 | -9 | -1 | -1
O=C1c2cc([N+](=O)[O-])cc3cc([N+](=O)[O-])cc(c23)C(=O)N1c1ccccn1 | -82 | 82* | 3 | 31 | 30 | 0
Cc1ccc(F)c(CNC(=O)C2(C)CCCN2C(=O)C(C)C)c1F (stereo unspecified) | . | . | 36* | . | -2 | 1
CCOC(=O)/C=C/S(=O)(=O)c1ccc(NC(C)=O)cc1 | -92 | 92* | . | 8 | 3 | -14
CCNS(=O)(=O)c1ccc(OC)c(C(=O)NC2CCCCC2)c1 | -1 | -1 | . | -17 | . | -1
Cc1cccc(C(=O)O/N=C(\N)c2ccc(Br)cc2)c1 | 21 | -26 | . | 25 | 0 | 0
COC(=O)[C@]12C[C@H](CC(=O)N3CCSCC3)C(=O)N(Cc3ccccc3)C1=C[C@H](C(C)(C)C)O[C@@H]2C | . | . | -2 | . | . | .
Cc1ccc(SCC(=O)NC2CCS(=O)(=O)C2)cc1C (stereo unspecified) | 5 | -3 | 22 | 8 | 2 | -2
COc1ccc(-c2ccc(C(=S)N3CCN(C(C)=O)CC3)o2)cc1 | 11 | -11 | -2 | -6 | 11 | 0
O=C(NCc1ccc2c(c1)OCO2)c1ccc(Br)cc1 | . | -5 | 2 | 89* | -1 | -2
OCC1(Cc2ccc(F)cc2)CCCN(CCCC(F)(F)F)C1 (stereo unspecified) | . | -12 | -1 | 0 | -1 | -6
O=C(Nc1ccc2ccccc2c1)c1ccccc1Cl | . | . | 44* | . | -2 | -11
C=CCn1c(C)cc(C2=NNC(=Nc3ccc(C)cc3)SC2)c1C | 27 | -29 | . | 6 | -8 | -1
Cc1ccc(C(=O)Nc2nc3ccccc3[nH]2)cc1 | -72 | 73* | -5 | 29 | 0 | -18
O=C(COc1ccc(Cl)cc1)OCc1ccc(Cl)cc1 | -8 | 12 | -3 | . | -4 | 3
O=C(Nc1nc2ccccc2[nH]1)c1cccc(F)c1 | 2 | -4 | 31* | 18 | . | -11

Screening results (PubChem)
